Measurements published in PubChem BioAssay (NCI).
This is part of a sample that, as a whole, favours compounds with a hit. Of some 79,000 tested, about 15% had one in any assay. Rule as the data show it: active = growth inhibition above about 70%; inactive = the rest.

How the values were obtained:
[1] = NCI Yeast Anticancer Drug Screen. Data for the rad50 strain (AID 155);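 also: 0% = growth of vehicle-only cultures of the same strain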; settings: S. cerevisiae rad50 strain growth inhibition; at 50.0 µM; stronger effect = higher value
How it was run: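 Yeast carrying a defined DNA repair defect were exposed to test compounds, and growth was compared with vehicle-treated controls to give percent inhibition.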

[2] = NCI Yeast Anticancer Drug Screen. Data for the mec2-1 strain (AID 157); settings: S. cerevisiae mec2-1 strain, at 50.0 µM, stronger effect = higher value
How it was run: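 Cells of the genetically defined mec2-1 yeast strain are incubated with test compound. Inhibition of growth is calculated against vehicle-treated controls.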

[3] = NCI Yeast Anticancer Drug Screen. Data for the sgs1 mgt1 strain (AID 161);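 also: 0% = growth of cultures given vehicle only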; settings: S. cerevisiae sgs1 mgt1 strain, at 50.0 µM, stronger effect = higher value
How it was run: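 Inhibition of yeast growth, normalised to vehicle-treated controls, is reported for a strain bearing genetic alterations in DNA damage repair.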

[4] = NCI Yeast Anticancer Drug Screen. Data for the cln2 rad14 strain (AID 165);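 also: 0% = growth equal to vehicle treated cultures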; settings: S. cerevisiae cln2 rad14 strain, at 50.0 µM, stronger effect = higher value
How it was run: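 The screen exposed genetically defined yeast (cln2 rad14) to test compounds and scored growth inhibition relative to vehicle-treated controls.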

[5] = NCI Yeast Anticancer Drug Screen. Data for the bub3 strain (AID 167); settings: S. cerevisiae bub3 mutant strain, at 50.0 µM, stronger effect = higher value
How it was run: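 Compounds were applied to a genetically altered yeast strain carrying a cell-cycle control defect. Growth inhibition was scored against vehicle-treated controls.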

[6] = NCI Yeast Anticancer Drug Screen. Data for the mlh1 rad18 strain (AID 175); settings: S. cerevisiae mlh1 rad18 strain growth inhibition; at 50.0 µM; stronger effect = higher value
How it was run: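 Compound-treated yeast growth, normalised to vehicle controls. Strain bears defined DNA repair mutations.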

Measured: growth inhibition

CCOC(=O)C1(C)CCCCC1=O (stereo unspecified)
inactive: [1] 7.45% | [2] -6.55% | [3] 3.2% | [4] 7.95% | [5] 5.9% | [6] 2.95%

c1ccc2c(CCNC3=NCCO3)cccc2c1
inactive: [1] -11.1% | [2] -16.6% | [3] -10.8% | [4] -7.5% | [5] -1.6% | [6] 1.45%

NC(CC(=O)NC(CC(=O)O)C(=O)O)C(=O)O (stereo unspecified)
inactive: [1] -5.5% | [2] -1% | [3] -8.9% | [4] -56% | [5] -20% | [6] 5.2%

O=C1CC2(CC(=O)N1CCc1c[nH]c3ccccc13)OCCO2
inactive: [1] -1.35% | [2] 9.05% | [3] 10.1% | [4] -0.5% | [5] 20.6% | [6] -6.15%

C[C@@]12CCC[C@H]1[C@@H]1CC=C3C[C@@H](S)CC[C@]3(C)[C@H]1CC2
inactive: [1] -6.75% | [2] 4.5% | [3] -3.25% | [4] -31.1% | [5] -6.9% | [6] -13.7%

COc1cc(C(=O)CC(=O)Cc2ccc3ccccc3n2)cc(OC)c1OC
inactive: [1] 2.75% | [2] 1.3% | [3] 0.9% | [4] -15.7% | [5] 2.05% | [6] 38.2%

CCCCCCC(=O)/C=C/c1cccc(OCc2ccccc2)c1
inactive: [1] 32% | [2] 3.8% | [3] 13.3% | [4] 13.6% | [5] 18.4% | [6] 13.7%

N#C/C(=C/c1cccnc1)C(=O)c1ccccc1
inactive: [1] -6.1% | [2] -18.9% | [3] 1.3% | [4] 12.6% | [5] -22.6% | [6] 7.15%

COc1ccc(Cc2c[nH]c3cc(OC)c(OC)cc23)cc1OC
inactive: [1] -22.8% | [2] -9% | [3] 18.9% | [4] -57.8% | [5] 10.1% | [6] -1.4%

O=C1c2ccccc2-c2cc(Cl)c(Cl)cc21
inactive: [1] 13.4% | [2] 2.1% | [3] 13.7% | [4] 17.1% | [5] -1.8% | [6] -22.2%

COC(=O)NC(C(F)(F)F)(C(F)(F)F)P1(=O)OCCCO1
inactive: [1] 54.5% | [2] 59.9% | [3] 26.3% | [4] 43% | [5] 54% | [6] 37.6%

CC(C)CC(NC(=O)C(C)NC(=O)C(NC(=O)OCc1ccccc1)C(C)O)C(=O)NC(CC(C)C)C(=O)NCC(=O)NN (stereo unspecified)
inactive: [1] 12.1% | [2] 1.9% | [3] 0.05% | [4] -0.3% | [5] -5.1% | [6] -15.6%

CC1=CC(=O)c2ccc3c4ccccc4n(C)c3c2C1=O
inactive: [1] -16.7% | [2] -35.1% | [3] -13.9% | [4] 0.2% | [5] -2.9% | [6] -19.9%

O=C(O)C1Cc2c([nH]c3ccccc23)C(c2cccs2)N1 (stereo unspecified)
inactive: [1] 27.7% | [2] 7.6% | [3] 8.7% | [4] 0.5% | [5] -19.8% | [6] 14.3%

COc1ccc2[nH]c3c4c(ccc3c2c1)C(=O)C=CC4=O
inactive: [1] 19.8% | [2] 18.3% | [3] 12% | [4] -1.05% | [5] 9.45% | [6] 17.6%

CCN(CC)CC(Oc1ccccc1)C(=O)c1ccccc1 (stereo unspecified)
inactive: [1] -10.2% | [2] -15.7% | [3] 4.75% | [4] -30.1% | [5] -11.4% | [6] -7.4%

CN1c2ccccc2S(=O)(=O)n2c(COc3ccc(Cl)cc3)nnc21
inactive: [1] -3.4% | [2] 4.15% | [3] 2.5% | [4] 12% | [5] 3.05% | [6] 2.6%

C/C=C/C(=O)OCCOc1ccccc1-c1ccccc1
inactive: [1] 15.5% | [2] 16.3% | [3] 4.35% | [4] -16.3% | [5] 25.2% | [6] 20.1%

CC(N)C(C)(C)O (stereo unspecified)
inactive: [1] -2.1% | [2] -13.7% | [3] 1.7% | [4] -12.8% | [5] 6.2% | [6] 0.05%

CC(C)=NOC(C)C(=O)O (stereo unspecified)
inactive: [1] -11.9% | [2] 18.2% | [3] -24.4% | [4] 10.2% | [5] -0.9% | [6] -3.15%

C=C1C(=O)OC2/C=C(\C)CC/C=C(/C=O)C(OC(=O)C(C)C)C(O)C12 (stereo unspecified)
inactive: [1] -12.2% | [2] -55.4% | [3] 17.6% | [4] -7.25% | [5] -42.1% | [6] -31.6%

Cc1ccccc1NC(=O)CC(=O)N1N=C(N(CCC#N)c2ccccc2Cl)CC1c1ccccc1 (stereo unspecified)
inactive: [1] 4.1% | [2] -10% | [3] -39.3% | [4] 16.4% | [5] -10.1% | [6] -8.3%

Cc1nc2ccccc2[nH]1
inactive: [1] 3.8% | [2] -31.1% | [3] -4% | [4] 5.85% | [5] 3.45% | [6] 8.8%

ClC1(c2ccccc2)c2ccccc2C(Cl)(c2ccccc2)c2ccccc21 (stereo unspecified)
inactive: [1] 17.9% | [2] 0.1% | [3] -6.7% | [4] -3.8% | [5] 12.2% | [6] 27.9%

Nc1nc2c(nc(Br)n2C2OC(CO)C(O)C2O)c(=O)[nH]1 (stereo unspecified)
inactive: [1] -2.05% | [2] -1.6% | [3] 0.95% | [4] -8.4% | [5] 1.8% | [6] -9.65%

Nc1ccc(C(=O)N/C(=C\c2cccc([N+](=O)[O-])c2)c2nc3ccc(Cl)cc3[nH]2)cc1
inactive: [1] -10.1% | [2] -21.4% | [3] -25.3% | [4] -17.9% | [5] 1% | [6] -15.9%

COc1ccc(N=C2SC(=N/N=c3\sc4ccccc4n3C)SC2=Nc2ccc(OC)cc2)cc1
inactive: [1] 4.15% | [2] -32.9% | [3] -2.9% | [4] -41.1% | [5] 28.9% | [6] -12.7%

CC(=O)Nc1ccc(NC(=O)c2ccccc2Cl)cc1
inactive: [1] -0.45% | [2] -9.15% | [3] 4.7% | [4] -6.6% | [5] 10.9% | [6] -33.1%

CCOC(=O)C12CCCC1(O)N(NC(=O)OC(C)(C)C)C(C)=C2C(=O)OC (stereo unspecified)
inactive: [1] -7.85% | [2] 15.1% | [3] -2.6% | [4] -43.2% | [5] 0.35% | [6] -7.5%

COc1cc2c(cc1Cc1cc(OC)c(OC)c(OC)c1)OCO2
inactive: [1] 4.35% | [2] -17.2% | [3] 9.55% | [4] -3.15% | [5] 28.9% | [6] 24.4%

O=S1(=O)C2CCCCCC2(N2CCOCC2)C1C1CCCCC1 (stereo unspecified)
inactive: [1] 16.7% | [2] 22.4% | [3] -0.45% | [4] 25.4% | [5] 6% | [6] 15.1%

CC(C)C(C)(O)CO (stereo unspecified)
inactive: [1] -21.9% | [2] 1.75% | [3] -1.2% | [4] 16.8% | [5] -6.2% | [6] -13.7%

CCN(CC)CCOC(=O)Cc1ccc2c(=O)cc(-c3ccc(C)cc3)oc2c1
inactive: [1] 7.75% | [2] -18.4% | [3] -13.6% | [4] 0.75% | [5] -1.55% | [6] -54.5%

CCCCCCCCCSc1nc2ccccc2s1
inactive: [1] 12.8% | [2] 6.25% | [3] 18.2% | [4] 5.45% | [5] 14.5% | [6] -10.1%

CS(=O)(=O)OCCN(CCOS(C)(=O)=O)c1ccc(N=Nc2ccccc2C(=O)O)cc1
inactive: [1] 27.9% | [2] 21.9% | [3] 21.6% | [4] 24.8% | [5] 19.1% | [6] 32.4%

CC(=O)Nc1ccccc1NC1CC(C)N(c2ccccc2)N1C(C)=O (stereo unspecified)
inactive: [1] -10.9% | [2] -42.4% | [3] -40.4% | [4] -11.5% | [5] -34.4% | [6] 1.05%

[N-]=[N+]=NCC1OCC(O)C(OCc2ccccc2)C1OCc1ccccc1 (stereo unspecified)
inactive: [1] -8.6% | [2] -10.4% | [3] -3.75% | [4] -11.8% | [5] -10.4% | [6] 3.3%

Cn1c(N)c(N=O)c(=O)n(C)c1=O
inactive: [1] -28.9% | [2] -18.8% | [3] -1.6% | [4] -12.8% | [5] -5.65% | [6] -9.9%

N#CC(NCCCNC(C#N)c1ccccc1)c1ccccc1 (stereo unspecified)
inactive: [1] -1% | [2] 5.05% | [3] -4.6% | [4] -23.7% | [5] -3.9% | [6] -18.4%

Cc1ccc(S(=O)(=O)C(c2ccccc2)C(Br)C(=O)c2ccccc2)cc1 (stereo unspecified)
inactive: [1] -0.25% | [2] 0.35% | [3] 18.2% | [4] 7.3% | [5] 1.55% | [6] -8.4%

C=CCOC(=O)CCCCC
inactive: [1] 5% | [2] -2.7% | [3] 2.65% | [4] 7.9% | [5] -3.65% | [6] 0.75%
